A short description of test [1]: qHTS for Inhibitors of the Functional Ribonucleoprotein Complex (vRNP) of Lassa (LASV) Arenavirus: LASV Primary Screen - GLuc reporter signal (AID 1347082; calls by dose curve; tested in HEK293 reporter line; note: nearly all actives have a fitted effect of over 60% in size; note: potency is the fitted concentration of half-maximal effect; for activity change, negative = inhibition: % is set by controls: 0 for no effect and ±100 for the full control effect). (Quantitative high-throughput screening tests each substance at several concentrations.)
The nature of test [2]: qHTS for Inhibitors of the Functional Ribonucleoprotein Complex (vRNP) of Lassa (LASV) Arenavirus: Viability assay - alamar blue signal for LASV Primary Screen (AID 1347083; calls by dose curve; tested in HEK293 reporter line; note: nearly all actives have a fitted effect of over 80% in size; note: potency is the fitted concentration of half-maximal effect).
Test [3] can be described thus: qHTS for Inhibitors of the Functional Ribonucleoprotein Complex (vRNP) of Lymphocytic Choriomeningitis Arenaviruses (LCMV): Viability assay - alamar blue signal for LCMV Primary Screen (AID 1347085; calls by dose curve; tested in HEK293 reporter line; note: nearly all actives have a fitted effect of over 80% in size; note: potency is the fitted concentration of half-maximal effect).
The target in test [4] is Nucleoprotein (Lymphocytic choriomeningitis virus (strain Armstrong)) (UniProt P09992). Kind of test: qHTS for Inhibitors of the Functional Ribonucleoprotein Complex (vRNP) of Lymphocytic Choriomeningitis Arenaviruses (LCMV): LCMV Primary Screen - GLuc reporter signal (AID 1347086). For activity change, negative = inhibition: % is set by controls: 0 for no effect and ±100 for the full control effect. Note: nearly all actives have a fitted effect of over 70% in size. Note: potency is the fitted concentration of half-maximal effect.
Test [5] in a line: Primary qHTS for small molecule stabilizers of the endoplasmic reticulum resident proteome: Secreted ER Calcium Modulated Protein (SERCaMP) assay (AID 1508630; active = well fitted curve in the direction sought with a large enough effect; an effect the other way counts as inactive or inconclusive; note: % is set by controls: 0 for no effect and ±100 for the full control effect). In short, it runs like this:
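GLuc-SERCaMP-expressing SH-SY5Y cells, pretreated 16 h with compound, are challenged with thapsigargin to empty ER calcium stores; after 4 h, coelenterazine is added directly to the medium and luminescence is imaged.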

Test [6] concerns the target Cytochrome P450 3A4 (Homo sapiens) (UniProt P08684). Kind of test: qHTS Assay for Inhibitors and Substrates of Cytochrome P450 3A4 (AID 884; active = well fitted curve in the direction sought with a large enough effect; an effect the other way counts as inactive or inconclusive; note: nearly all actives have a fitted effect of over 50% in size; note: potency is the fitted concentration of half-maximal effect). An outline of the steps: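 20 nM human CYP3A4 with 25 uM Luciferin-PPXE (at KM) in 200 mM KPO4, preincubated 10 min with compound; NADPH regeneration started a 60 min RT reaction. Luciferin detected by luminescence, normalized to 57 uM ketoconazole as full inhibition.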

The target is the same in test [7]. Kind of test: qHTS Assay for Activators of Cytochrome P450 3A4 (AID 885; active = well fitted curve in the direction sought with a large enough effect; an effect the other way counts as inactive or inconclusive; note: nearly all actives have a fitted effect of over 65% in size). In short, it runs like this:
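Human CYP3A4 (20 nM) with Luciferin-PPXE at 25 uM (its KM) in 200 mM KPO4; 10 min compound preincubation, then NADPH regeneration and 60 min reaction at RT. Luciferin read by luminescence; normalized to 57 uM ketoconazole full inhibition.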

A short description of test [8]: Confirmation and Secondary Assay for Modulators of Hemoglobin Beta Chain Splicing at IVS2 654 locus (AID 910; active = well fitted curve in the direction sought with a large enough effect; an effect the other way counts as inactive or inconclusive;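 note: per-well total GFP intensity by laser scanning cytometry after 2-day treatment; % of control where 0% means no effect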). An outline of the steps:
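HeLa cells stably carrying EGFP interrupted by mutant beta-globin IVS2-654 intron (CMV-driven) were treated with compound for 2 days at 37C; corrected splicing was scored as total peak GFP intensity per well (488 nm excitation, 500-520 nm emission).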

A short description of test [9]: Confirmation and Secondary Assay for Modulators of Hemoglobin Beta Chain Splicing at IVS2 705 locus (AID 930; active = well fitted curve in the direction sought with a large enough effect; an effect the other way counts as inactive or inconclusive;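 note: HeLa cells stably expressing the EGFP-705 splicing reporter; GFP fluorescence per well restored by corrected splicing of the IVS2-705 intron in EGFP; % of control where 0% means no effect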). In short, it runs like this:
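Splice-correction reporter: EGFP cDNA split by beta-globin intron 2 bearing the 705 mutation, stably in HeLa. Compound incubation 2 days, 37C; fluorescent objects 5-250 µm summed per well.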

Test [10] in a line: qHTS Assay for Lipid Storage Modulators (AID 1519). To be noted: Drosophila S3 cells, BODIPY lipid droplet/cell ratio, laser cytometry, cells loaded with oleic acid; for activity change, negative = inhibition: at 57.5 µM (top of the series). An outline of the steps:
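Cells seeded at 5,000 per well were treated with compounds over a concentration series and loaded with oleic acid (400 uM, as added). Lipid droplet fluorescence (488 nm excitation, 500-530 nm channel) was read by laser-scanning cytometry and normalized to 20 uM Triacsin C.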

For test [11], the target named is Ubiquitin carboxyl-terminal hydrolase 1 (Homo sapiens) (UniProt O94782). Kind of test: Inhibitors of USP1/UAF1: Pilot qHTS (AID 504865; active = well fitted curve in the direction sought with a large enough effect; an effect the other way counts as inactive or inconclusive; note: nearly all actives have a fitted effect of over 35% in size; note: potency is the fitted concentration of half-maximal effect). In short, it runs like this: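 Enzyme-free wells gave the negative control, while test wells held 1nM USP1/UAF1 preincubated with compound for 15 min at room temperature. Ub-Rho at 150nM final started the reaction, and fluorescence at 480/540 nm was recorded kinetically.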

The nature of test [12]: Cytotoxicity counterscreen for inhibitors of SARS-CoV-2 cell entry (AID 1645845). Note: % is set by controls: 0 for no effect and ±100 for the full control effect; nearly all actives have a fitted effect of over 50% in size. In short, it runs like this:
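Expi293F/hACE2 cells seeded overnight; cpd pin-transferred in DMSO, 1 h preincubation, + media, 48 h 37 C 5% CO2; ATPLite 1step luminescence; normalized to cells and no cells.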
(A counterscreen serves to expose hits that act by an unwanted route or on another target.)

Test [13] is described as follows: Confirmatory qHTS to identify inhibitors of SARS-CoV-2 cell entry (AID 1645844). Note: potency is the fitted concentration of half-maximal effect; nearly all actives have a fitted effect of over 45% in size. An outline of the steps: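 HEK293-ACE2 cells (Expi293F stably expressing human ACE2) were pretreated with compounds for 1 hr at 37C, then infected with MLV-based particles carrying Wuhan-Hu-1 spike (C-terminal 19-aa truncation). Luciferase luminescence read after 48 hr; normalized to spike PP (100%) and bald PP (0%).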

Test [14] in a line: Primary qHTS to identify inhibitors of SARS-CoV-2 cell entry (AID 1645846). Note: nearly all actives have a fitted effect of over 45% in size. To be noted: activity change, negative = inhibition: at 57.1 µM (top of the series) unless noted. In short, it runs like this:
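Using luciferase-reporting pseudoviruses carrying Wuhan-Hu-1 spike, the screen tracks entry into stably ACE2-expressing cells over 48 hr. Activity is expressed relative to spike particles versus particles lacking any fusion protein.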

The nature of test [15]: NCATS anti-infectives library activity on HEK293 viability as a counter-qHTS vs the C. elegans viability qHTS (AID 1745854; active = well fitted curve in the direction sought with a large enough effect; an effect the other way counts as inactive or inconclusive;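 note: HEK293 cells exposed to compounds for 24 hr before the viability read; % is set by controls: 0 for no effect and ±100 for the full control effect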). An outline of the steps: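 HEK293 cells (1,500/well) exposed 24 hr at 37C to 1:5 titrations, up to 41.7 uM final; counter-screen to a C. elegans viability qHTS. Viability by CellTiter-Glo luminescence after 10 min at room temperature; digitonin as control.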

Test [16] deals with DNA dC->dU-editing enzyme APOBEC-3G (Homo sapiens) (UniProt Q9HC16). Kind of test: qHTS for inhibitors of Vif-A3G interactions: Validation (AID 588379; active = well fitted curve in the direction sought with a large enough effect; an effect the other way counts as inactive or inconclusive; note: 0% is about no effect). An outline of the steps: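 HeLa cells stably expressing Vif and A3G-eYFP, 700 cells/well, incubated overnight at 37 deg C, then exposed to compound overnight at 37 deg C. Inhibition of Vif-mediated degradation read as increased yellow fluorescence (Ex 488/Em 500-530) by laser-scanning cytometry.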

Test [17] is described as follows: VSVG counterscreen qHTS to identify inhibitors of SARS-CoV-2 cell entry (AID 1645847). Note: potency is the fitted concentration of half-maximal effect; nearly all actives have a fitted effect of over 65% in size. In short, it runs like this:
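Entry of VSV-G pseudotyped particles into human ACE2-expressing HEK293 cells was measured by luciferase luminescence 48 h after infection, with compound added 1 h beforehand.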

Setting [18] is: measured here: cell count channel max response.
Where [19] appears, read: measured here: lipid channel max response.

Results filed as inconclusive are left out. Some structures have more than one record in an assay (separate samples or runs), and their calls can disagree. Activity calls are given as the source filed them. Unless noted, calls come from the whole dose curve.

Chain of Nucleoprotein (Lymphocytic choriomeningitis virus (strain Armstrong)) (P09992 whole entry, looked up): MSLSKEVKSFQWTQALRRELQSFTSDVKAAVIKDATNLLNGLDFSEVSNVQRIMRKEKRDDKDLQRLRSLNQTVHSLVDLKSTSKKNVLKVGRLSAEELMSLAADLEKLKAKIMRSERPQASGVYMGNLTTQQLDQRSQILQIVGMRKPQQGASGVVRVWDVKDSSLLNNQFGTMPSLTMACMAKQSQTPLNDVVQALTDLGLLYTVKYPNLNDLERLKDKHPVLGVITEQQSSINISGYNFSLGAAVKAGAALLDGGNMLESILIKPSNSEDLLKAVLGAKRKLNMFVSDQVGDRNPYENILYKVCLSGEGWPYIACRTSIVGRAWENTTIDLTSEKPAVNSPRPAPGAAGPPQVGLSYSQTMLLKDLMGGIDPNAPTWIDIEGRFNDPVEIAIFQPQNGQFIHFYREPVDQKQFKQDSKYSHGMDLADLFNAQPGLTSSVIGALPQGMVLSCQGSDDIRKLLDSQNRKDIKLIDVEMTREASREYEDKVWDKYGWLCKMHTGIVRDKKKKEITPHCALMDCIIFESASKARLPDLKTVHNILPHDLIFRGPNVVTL
Chain of Ubiquitin carboxyl-terminal hydrolase 1 (Homo sapiens) (O94782 whole entry, looked up): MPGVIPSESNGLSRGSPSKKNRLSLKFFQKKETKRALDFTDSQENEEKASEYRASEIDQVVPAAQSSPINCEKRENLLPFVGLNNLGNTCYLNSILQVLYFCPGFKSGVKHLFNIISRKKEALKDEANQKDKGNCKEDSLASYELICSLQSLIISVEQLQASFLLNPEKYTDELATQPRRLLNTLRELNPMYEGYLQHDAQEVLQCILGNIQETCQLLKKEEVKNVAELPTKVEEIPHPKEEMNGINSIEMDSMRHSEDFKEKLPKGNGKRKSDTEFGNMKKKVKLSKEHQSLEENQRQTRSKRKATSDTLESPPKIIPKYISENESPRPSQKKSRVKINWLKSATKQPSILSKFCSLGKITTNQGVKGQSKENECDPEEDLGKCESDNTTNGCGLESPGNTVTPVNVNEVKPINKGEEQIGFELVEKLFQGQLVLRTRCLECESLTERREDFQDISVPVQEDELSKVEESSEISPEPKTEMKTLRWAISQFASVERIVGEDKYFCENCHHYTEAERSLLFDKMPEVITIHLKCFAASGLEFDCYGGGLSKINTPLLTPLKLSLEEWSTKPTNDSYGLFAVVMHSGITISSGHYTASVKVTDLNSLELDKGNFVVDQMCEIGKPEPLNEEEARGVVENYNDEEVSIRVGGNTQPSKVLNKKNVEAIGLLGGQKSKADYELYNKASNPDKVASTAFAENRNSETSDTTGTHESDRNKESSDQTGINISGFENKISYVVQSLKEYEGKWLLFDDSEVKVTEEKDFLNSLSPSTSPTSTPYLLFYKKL
Chain of Cytochrome P450 3A4 (Homo sapiens) (P08684 whole entry, looked up): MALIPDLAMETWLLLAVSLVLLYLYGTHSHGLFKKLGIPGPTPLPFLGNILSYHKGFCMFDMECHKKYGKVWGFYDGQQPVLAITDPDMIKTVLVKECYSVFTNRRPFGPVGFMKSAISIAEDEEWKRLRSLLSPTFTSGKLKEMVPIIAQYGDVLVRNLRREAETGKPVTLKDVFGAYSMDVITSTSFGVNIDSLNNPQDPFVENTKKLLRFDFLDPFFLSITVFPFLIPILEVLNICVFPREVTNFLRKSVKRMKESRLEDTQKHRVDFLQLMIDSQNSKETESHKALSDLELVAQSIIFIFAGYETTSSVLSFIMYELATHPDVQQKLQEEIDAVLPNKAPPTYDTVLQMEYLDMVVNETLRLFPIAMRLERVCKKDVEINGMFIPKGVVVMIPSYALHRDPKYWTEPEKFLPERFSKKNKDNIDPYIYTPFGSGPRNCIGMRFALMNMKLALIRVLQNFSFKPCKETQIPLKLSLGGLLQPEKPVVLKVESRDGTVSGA
Chain of DNA dC->dU-editing enzyme APOBEC-3G (Homo sapiens) (Q9HC16 whole entry, looked up): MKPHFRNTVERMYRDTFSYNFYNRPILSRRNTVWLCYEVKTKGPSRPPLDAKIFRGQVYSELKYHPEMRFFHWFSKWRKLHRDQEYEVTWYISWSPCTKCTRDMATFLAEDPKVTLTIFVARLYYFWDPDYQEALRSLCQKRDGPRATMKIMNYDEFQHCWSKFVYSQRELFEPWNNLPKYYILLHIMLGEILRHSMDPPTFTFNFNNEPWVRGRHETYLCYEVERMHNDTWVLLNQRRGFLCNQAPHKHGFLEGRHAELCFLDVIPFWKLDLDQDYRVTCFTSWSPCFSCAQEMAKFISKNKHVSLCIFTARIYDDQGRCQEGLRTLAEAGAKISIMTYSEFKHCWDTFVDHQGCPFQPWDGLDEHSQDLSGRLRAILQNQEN

For the molecule `C/C=C1/CN2CC[C@]34C(=C(C=O)[C@@H]1C[C@H]23)Nc1c(O)cccc14`, the Potency entry in test [1], in test [2], in test [3], in test [4] and in [5] was “inactive” throughout.
As for `C=CC1CN2CCC1CC2C(O)c1ccnc2ccccc12` (stereo not drawn), the Potency in [6] was 25.1 µM (active) and inactive. The Potency entry in test [7], in test [8], in test [11], in [1], in [2] and in [3] was “inactive” in each case. Further, the Potency entry in [4] is “inactive”. For the same molecule, the call in test [9] was inactive. In addition, the activity change, negative = inhibition in [10] is 8.66% (inactive). For the same molecule, the values for the max response in test [10] (setting [18]) and in test [10] (setting [19]) were 10.9% and 22.1%, respectively.
Turning to `CC[C@@]1([C@@H]2O[C@@H]([C@H]3O[C@@](O)(CO)[C@H](C)C[C@H]3C)C[C@H]2C)CC[C@H]([C@]2(C)CC[C@]3(C[C@H](O)[C@@H](C)[C@@H]([C@@H](C)[C@@H](OC)[C@H](C)C(=O)O)O3)O2)O1`, the Potency is 376 nM (active) in test [1], 3350 nM (active) in [2], 4210 nM (active) in [3] and 1060 nM (active) in [4]. In addition, the Potency result in test [12] is “inactive”.
Consider `CCCCC(C)(C)[C@H](O)C=C[C@H]1[C@H](O)CC(=O)[C@H]1CC=CCCCC(=O)O`, for which the Potency result in test [1], in [2], in test [3], in test [4] and in test [12] was “inactive” throughout. The Potency in test [13] is 17100 nM (active). In addition, in [14], the activity change, negative = inhibition is -55.7%.
For the molecule `COC1=C[C@]23CCCN2CCc2cc4c(cc2[C@@H]3[C@@H]1O)OCO4`, the Potency entry in test [1], in [2], in test [3], in test [4], in test [5] and in [15] was “inactive” throughout.
As for `C/C=C1/CN2CC[C@]34C(=C(C=O)[C@H]1C[C@@H]23)Nc1ccccc14`, the Potency result in [6], in test [11], in test [16], in [1], in test [2] and in test [3] was “inactive” in each case. The Potency result in test [4] was “inactive”. Moreover, the activity change, negative = inhibition in [10] was -2.11% (inactive). Further, the max response in [10] (setting [18]) came out at 7.61%; in test [10] (setting [19]) it was 5.28%.
For the molecule `CC(C)c1nn(-c2c(Cl)cccc2Cl)c2nc(Cc3ccc(OCCO)cc3)[nH]c(=O)c12`, the Potency was 172 nM (active) in [1]; 217 nM (active) in [2]; 153 nM (active) in [3]; 243 nM (active) in test [4]; 34.1 nM (active) in test [13]. In addition, the activity change, negative = inhibition in test [14] was -95.3%.
As for `Cc1c(CN2CCN(S(C)(=O)=O)CC2)sc2c(N3CCOCC3)nc(-c3cnc(N)nc3)nc12`, the Potency is 86.3 nM (active) in test [1]; 43.2 nM (active) in test [2]; 122 nM (active) in test [3]; 96.8 nM (active) in test [4]; 215 nM (active) in test [13]; 1210 nM (active) in [17].
On to `CN1CC(CO)=C[C@H]2c3cccc4[nH]cc(c34)C[C@H]21`, for which the Potency entry in test [7], in test [8], in test [1], in [2], in [3] and in [4] was “inactive” each time. In addition, in test [9], the result was inactive. Besides, the activity change, negative = inhibition in test [10] is 6.54% (inactive). In addition, the values for the max response in test [10] (setting [18]) and in test [10] (setting [19]) were 8.91% and 13%, respectively. Also, the Potency in [11] was 50100 nM (active).

The values are drawn from PubChem BioAssay (NCATS).
